# Experimental data taken from PubChem BioAssay (NCATS).
# Several values for one entry are separate records, joined by “and”; a condition that tells them apart may be missing. Equal entries are not always repeated. Inconclusive results are not listed. Values without a mark were called inactive. Activity calls are given as the source filed them. Calls follow the shape of the dose curve; as a rule, active = well fitted activation curve with a large enough effect in the signal ratio (not every such curve was filed as active); inconclusive = small, poorly fitted or top-dose-only effect, or a change in a side signal; inactive = flat fitted curve, though single readings scatter; the % refers to the signal ratio.
# Assay: qHTS assay for small molecule activators of the p53 signaling pathway (AID 651743); as to activation: series mostly up to about 92 µM; % of control where 0% means no effect
# Details: HCT-116 p53RE-bla, beta-lactamase FRET ratio, 16 h; activation: active compounds read high
# Source text: National Center for Advancing Translational Sciences [NCATS] NIH Chemical Genomics Center [NCGC] U.S. Environmental Protection Agency [EPA] National Institutes of Environmental Health Sciences [NIEHS] National Toxicology Program [NTP] Assay Overview: p53, a tumor suppressor protein, is activated following cellular insult, including DNA damage and other cellular stresses. The activation of p53 regulates cell fate by inducing DNA repair, cell cycle arrest, apoptosis, or cellular senescence. The activation of p53, therefore, is a good indicator of DNA damage and other cellular stresses. The CellSensor p53RE-bla HCT-116 cell line (Invitrogen) contains a stably integrated beta-lactamase reporter gene under control of the p53 response elements. The activation of the report gene under culture conditions can be detected by fluorescence intensity. This cell line can be used to screen chemicals in a 1536-well plate format and to identify agonists that activate p53 signaling pathway.
# Assay Protocol Summary: The p53RE-bla cells were dispensed at 4,000 cells/5 ul/well in 1536-well black wall/clear bottom plates using a Multidrop dispenser. After the assay plates were incubated at a 37 C/5% CO2 incubator for 5 hours, 23 nL of compounds dissolved in DMSO, positive controls or DMSO only was transferred to the assay plate by a pin tool. The plates were incubated at 37 C for 16 hours. After 1 uL of LiveBLAzer B/G FRET substrate was added using a Flying Reagent Dispenser, the plates were incubated at room temperature for 2 hours, and fluorescence intensity was measured by an Envision plate reader.
# Potency is read from the fitted curve at half-maximal effect.
SMILES,activation,Potency
C[N+]1(C)CCCCC1,0.854%,–
CCOP(=S)(Oc1cnc(C(C)(C)C)nc1)OC(C)C (stereo not given),-2.32%,–
CC(C)COP(=O)(OCC(C)C)OCC(C)C,-2.4%,–
CCc1cc(C)cc(CC)c1-c1c(OC(=O)C(C)(C)C)n2n(c1=O)CCOCC2,-4.38%,–
CCOP(=S)(OCC)Oc1nc(Cl)n(C(C)C)n1,-5.02%,–
N#CC(CCc1ccc(Cl)cc1)(Cn1cncn1)c1ccccc1 (stereo not given),0.949%,–
C=CC(=O)OCCCCCC(C)C,-4.19%,–
CCOP(=O)(OCC)Oc1nc(Cl)c(Cl)cc1Cl,-7.33%,–
CNC(=O)Oc1cc(C)c(SC)c(C)c1,-3.45%,–
COP(=O)(OC)SCn1c(=O)oc2cc(Cl)cnc21,13.8%,–
Cc1c(COC(=O)C2C(/C=C(\Cl)C(F)(F)F)C2(C)C)cccc1-c1ccccc1 (stereo not given),2.17%,–
CC1(C)[C@H](C(=O)O[C@H](C#N)c2cccc(Oc3ccccc3)c2)[C@@H]1C=C(Br)Br,3.18%,–
CCCCOCCOC(C)=O,0.23%,–
O=[N+]([O-])c1ccc(Oc2ccc(C(F)(F)F)cc2[N+](=O)[O-])cc1,-0.528%,–
Cc1c(F)c(F)c(COC(=O)C2C(/C=C(\Cl)C(F)(F)F)C2(C)C)c(F)c1F (stereo not given),-3.48%,–
CCOP(=S)(S)OCC,-1.75%,–
[CH3][Sn]([Cl])([Cl])[Cl],-2.75%,–
CC/C(=N\OC/C=C/Cl)C1=C(O)CC(C2CCOCC2)CC1=O (stereo not given),-3.67%,–
CCOP(=O)(OCC)SCSC(C)(C)C,-4.41%,–
O=P(Oc1ccccc1)(Oc1ccccc1)Oc1ccccc1,-5.18%,–

SMILES,activation,Potency
Oc1ccc(C2(c3ccc(O)cc3)c3ccccc3-c3ccccc32)cc1,–,39.8 µM (active)
COP(=O)(NC(C)=O)SC (stereo not given),-0.529%,–
COC(=O)NS(=O)(=O)c1ccc(N)cc1,-7.42% and -0.724%,–
FC(F)(F)c1ccc(OCCCOc2c(Cl)cc(OCC=C(Cl)Cl)cc2Cl)nc1,2.67%,–
CCOP(=S)(OCC)SCSP(=S)(OCC)OCC,-5.14%,–
COP(=O)(OC)Oc1nc(Cl)c(Cl)cc1Cl,6.76%,–
CCOP(=S)(OCC)SCn1c(=O)oc2cc(Cl)ccc21,2.68%,–
CC(Oc1ccc(Cl)cc1Cl)C(=O)O (stereo not given),0.243%,–
CCCCOCN(C(=O)CCl)c1c(CC)cccc1CC,-3.79%,–
C=CCC1=C(C)[C@@H](OC(=O)[C@@H]2[C@@H](C=C(C)C)C2(C)C)CC1=O,0.97%,–
O=C(O)C1(O)c2ccccc2-c2ccc(Cl)cc21 (stereo not given),13.8%,–
Clc1ccc(C(c2ccc(Cl)cc2)C(Cl)Cl)cc1,6.6%,–
Cc1cc(C)nc(NC(=O)NS(=O)(=O)c2ccccc2C(=O)OC2COC2)n1,1.69%,–
COC(=O)c1ccccc1S(=O)(=O)NC(=O)N(C)c1nc(C)nc(OC)n1,0.955%,–
CN(C)c1ccc(C(=O)c2ccc(N(C)C)cc2)cc1,–,3.98 µM (active)
CNC(=O)Oc1cc(C)cc(C(C)C)c1,6.05%,–
C1CC[CH]([Sn]([CH]2CCCCC2)[CH]2CCCCC2)CC1,-8.17%,–
CCCCC(CC)CO[N+](=O)[O-] (stereo not given),-4.18%,–
Cc1ccc(O)cc1C,-0.374%,–
O=C(CCl)c1ccccc1,2.08%,–
